Source: PubChem BioAssay AID1159580 (chemical genetic matrix, 2015)
Hit rate of the full screen: of about 5,500 compounds, about 2,000 (36%) were called active. Another 18% or so got no clear call; they are omitted. No stated cut-off is given here; in the data, active means normalized growth mostly below about 0.91 (no sharp cut-off); inconclusive means no clear call, values can overlap the other calls; inactive means mostly above about 0.92. The list shows a part of the results.

Assay: chemical genetic growth profiling, strain panel (AID 1159580);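 further: tested at 20 µM; growth read once vehicle control cultures reached saturation at 30 °C; 1 = growth at the plate median or of vehicle wells; lower values mean less growth of the strain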
Conditions: S. cerevisiae deletion strains, growth OD
[1] = locus YCL061C, strain MRC1, hits give low values
[2] = locus YDL101C, strain DUN1, hits give low values
[3] = locus YHR030C, strain SLT2, hits give low values
[4] = locus YHR079C, strain IRE1, hits give low values
[5] = locus YJL095W, strain BCK1, hits give low values
[6] = locus YJR066W, strain TOR1, hits give low values
[7] = locus YLR113W, strain HOG1, hits give low values
[8] = locus YNL183C, strain NPR1, hits give low values
[9] = locus YOR231W, strain MKK1, hits give low values
[10] = locus YPL256C, strain CLN2, hits give low values

Measured: normalized growth

CCN(CCS(=O)(=O)c1ccc(C)cc1)S(=O)(=O)c1ccccc1
inactive: locus YAL013W, strain DEP1, hits give low values 1.02 | locus YBR229C, strain ROT2, hits give low values 1.01 | [1] 0.988 | [2] 0.991 | locus YDL134C, strain PPH21, hits give low values 0.987 | locus YDR150W, strain NUM1, hits give low values 1.01 | locus YEL061C, strain CIN8, hits give low values 0.987 | locus YGR078C, strain PAC10, hits give low values 0.998 | locus YGR229C, strain SMI1, hits give low values 0.999 | [3] 0.993 | locus YHR087W, strain rtc3, hits give low values 0.994 | locus YJR043C, strain POL32, hits give low values 1 | locus YJR075W, strain HOC1, hits give low values 0.995 | locus YKL190W, strain CNB1, hits give low values 0.998 | locus YLR039C, strain RIC1, hits give low values 1.05 | locus YLR058C, strain SHM2 (second series), hits give low values 0.998 | locus YLR085C, strain ARP6, hits give low values 1.06 | locus YLR262C, strain YPT6, hits give low values 1.05 | locus YML094W, strain GIM5, hits give low values 1.03 | locus YMR219W, strain ESC1, hits give low values 1.01 | locus YMR263W, strain SAP30, hits give low values 0.988 | locus YMR307W, strain GAS1, hits give low values 0.969 | locus YNL153C, strain GIM3, hits give low values 0.984 | locus YNL298W, strain CLA4 (second series), hits give low values 1.01 | locus YNL322C, strain KRE1, hits give low values 1.01 | locus YNR030W, strain Alg12, hits give low values 0.99 | locus YPL055C, strain LGE1, hits give low values 1.06 | locus YPL241C, strain CIN2, hits give low values 1 | locus YPR135W, strain CTF4, hits give low values 0.943

O=c1[nH][nH]c(=O)n1CCCc1cc2cccc3ccc4cccc1c4c32
inactive: locus YAR019C, strain CDC15, hits give low values 1 | locus YBL105C, strain PKC1, hits give low values 0.987 | locus YBR135W, strain CKS1, hits give low values 0.998 | locus YBR136W, strain MEC1, hits give low values 0.988 | locus YBR160W, strain CDC28, hits give low values 0.994 | locus YDL017W, strain CDC7, hits give low values 0.994 | locus YDL028C, strain MPS1, hits give low values 0.992 | [2] 0.984 | locus YDL108W, strain KIN28, hits give low values 0.988 | locus YDL132W, strain cdc53, hits give low values 0.99 | locus YDL214C, strain PRR2, hits give low values 0.968 | locus YDR052C, strain DBF4, hits give low values 0.991 | locus YDR054C, strain cdc34, hits give low values 0.994 | locus YDR226W, strain ADK1, hits give low values 0.995 | locus YDR477W, strain SNF1, hits give low values 0.979 | locus YER123W, strain YCK3, hits give low values 0.949 | locus YER133W, strain GLC7, hits give low values 0.97 | locus YFL009W, strain cdc4, hits give low values 0.994 | locus YFL029C, strain CAK1, hits give low values 0.999 | locus YFR003C, strain YPI1, hits give low values 0.981 | locus YFR019W, strain FAB1, hits give low values 0.935 | locus YFR028C, strain CDC14, hits give low values 0.987 | locus YGR040W, strain KSS1, hits give low values 0.95 | locus YGR052W, strain FMP48, hits give low values 0.936 | locus YGR092W, strain DBF2, hits give low values 0.9 | [3] 1.02 | [4] 1 | locus YHR082C, strain KSP1, hits give low values 0.986 | locus YHR205W, strain SCH9, hits give low values 0.915 | locus YIL147C, strain SLN1, hits give low values 0.983 | [5] 0.873 | locus YJL128C, strain PBS2, hits give low values 0.952 | locus YJL157C, strain FAR1, hits give low values 0.99 | locus YJR016C, strain ILV3, hits give low values 0.997 | locus YJR066W, strain TOR1 (second series), hits give low values 0.927 | [6] 0.964 | locus YKL048C, strain ELM1, hits give low values 0.956 | locus YKL067W, strain YNK1, hits give low values 0.971 | locus YKL101W, strain HSL1, hits give low values 0.937 | locus YKL193C, strain SDS22, hits give low values 0.992 | locus YKL203C, strain TOR2, hits give low values 0.985 | [7] 0.922 | locus YLR133W, strain CKI1, hits give low values 0.952 | locus YLR403W, strain SFP1, hits give low values 0.908 | locus YML070W, strain DAK1, hits give low values 0.942 | locus YMR001C, strain CDC5, hits give low values 0.992 | locus YMR205C, strain PFK2 (second series), hits give low values 0.973 | locus YMR277W, strain FCP1, hits give low values 0.989 | locus YNL006W, strain LST8, hits give low values 0.993 | locus YNL020C, strain ARK1, hits give low values 0.968 | locus YNL161W, strain CBK1, hits give low values 0.993 | [8] 0.911 | locus YNL207W, strain RIO2, hits give low values 0.995 | locus YNL222W, strain SSU72, hits give low values 0.996 | locus YNL307C, strain MCK1 (second series), hits give low values 0.909 | locus YOL078W, strain AVO1, hits give low values 0.993 | locus YOL136C, strain PFK27, hits give low values 0.94 | locus YOR061W, strain CKA2, hits give low values 0.975 | locus YOR119C, strain RIO1, hits give low values 0.993 | [9] 0.972 | locus YOR329C, strain SCD5, hits give low values 0.991 | locus YPL031C, strain PHO85, hits give low values 0.961 | locus YPL153C, strain RAD53, hits give low values 0.963 | locus YPL204W, strain HRR25, hits give low values 0.941 | locus YPL209C, strain IPL1, hits give low values 0.988 | [10] 1.08 | locus YPR025C, strain CCL1, hits give low values 0.998 | locus YPR106W, strain ISR1, hits give low values 0.985 | locus YPR111W, strain DBF20, hits give low values 0.973 | strain NNK1, hits give low values 0.991 | strain TSCII, hits give low values 0.994

C=CCSSCC=C
active: [4] 0.841 | [5] 0.822 | [9] 0.823
inactive: locus YAL021C, strain ccr4, hits give low values 1.02 | locus YAL026C, strain drs2, hits give low values 1.04 | locus YAL030W, strain snc1, hits give low values 1.03 | locus YBL061C, strain skt5, hits give low values 1.03 | locus YBR009C, strain hhf1, hits give low values 1.03 | locus YBR023C, strain chs3, hits give low values 1.02 | locus YBR171W, strain sec66, hits give low values 1.04 | locus YBR231C, strain swc5, hits give low values 1.04 | locus YBR279W, strain paf1, hits give low values 1.02 | locus YCL011C, strain gbp2, hits give low values 1.04 | locus YCL016C, strain dcc1, hits give low values 1.03 | [1] 1.03 | locus YCL069W, strain vba3, hits give low values 1.03 | locus YCR088W, strain abp1, hits give low values 1.04 | locus YDL005C, strain med2, hits give low values 1.05 | locus YDL040C, strain nat1, hits give low values 1.03 | locus YDR001C, strain nth1, hits give low values 1.04 | locus YDR069C, strain doa4, hits give low values 1.03 | locus YDR137W, strain rgp1, hits give low values 1.07 | locus YDR159W, strain sac3, hits give low values 1.08 | locus YDR195W, strain ref2 1.04 | locus YDR297W, strain sur2, hits give low values 1.03 | locus YDR334W, strain swr1, hits give low values 1.03 | locus YDR335W, strain msn5, hits give low values 1.04 | locus YDR392W, strain spt3, hits give low values 0.901 | locus YEL003W, strain gim4, hits give low values 1.03 | locus YEL037C, strain rad23, hits give low values 1.03 | locus YEL061C, strain CIN8 (second series), hits give low values 1.02 | locus YER015W, strain faa2, hits give low values 1.03 | locus YER016W, strain bim1, hits give low values 1.03 | locus YER111C, strain swi4, hits give low values 1.06 | locus YER155C, strain BEM2 (second series), hits give low values 0.951 | locus YFR010W, strain ubp6, hits give low values 1.05 | locus YGL167C, strain pmr1, hits give low values 1.04 | locus YGL173C, strain kem1, hits give low values 1.05 | locus YGL227W, strain vid30, hits give low values 1.05 | locus YGL240W, strain doc1, hits give low values 1.05 | locus YGL253W, strain hxk2, hits give low values 1.04 | locus YHR013C, strain ard1, hits give low values 1.02 | locus YHR027C, strain rpn1, hits give low values 1.04 | [3] 0.858 | locus YHR142W, strain chs7, hits give low values 1.02 | locus YJL092W, strain hpr5, hits give low values 1.04 | locus YJL095W, strain BCK1 (second series), hits give low values 1.03 | locus YJL115W, strain asf1, hits give low values 1.04 | locus YJL129C, strain trk1, hits give low values 1.03 | locus YJL154C, strain vps35, hits give low values 1.02 | locus YJL164C, strain tpk1, hits give low values 1.01 | locus YJL166W, strain qcr8, hits give low values 1.03 | locus YJL187C, strain SWE1, hits give low values 1.03 | [6] 0.879 | locus YKL160W, strain elf1, hits give low values 1.01 | locus YKR026C, strain gcn3, hits give low values 1.03 | locus YKR091W, strain srl3, hits give low values 1.03 | locus YLL001W, strain dnm1, hits give low values 1.01 | locus YLL026W, hits give low values 1.03 | locus YLL041C, strain sdh2, hits give low values 1.03 | locus YLR027C, strain aat2, hits give low values 1.03 | [7] 0.881 | locus YLR221C, strain rsa3, hits give low values 1.01 | locus YLR258W, strain gsy2, hits give low values 1.03 | locus YLR262C, strain YPT6 (second series), hits give low values 1.03 | locus YLR320W, strain mms22, hits give low values 1.05 | locus YLR342W, strain FKS1, hits give low values 1.04 | locus YLR357W, strain rsc2, hits give low values 0.974 | locus YLR370C, strain arc18, hits give low values 1.04 | locus YLR384C, strain iki3, hits give low values 1.03 | locus YML120C, strain ndi1, hits give low values 1.02 | locus YMR058W, strain fet3, hits give low values 1.03 | locus YMR125W, strain sto1, hits give low values 1.01 | locus YMR129W, hits give low values 1.04 | locus YMR205C, strain PFK2, hits give low values 1.05 | locus YMR231W, strain pep5, hits give low values 1.03 | locus YNL071W, strain lat1, hits give low values 0.923 | [8] 0.864 | locus YNL209W, strain ssb2, hits give low values 1.03 | locus YNL248C, strain rpa49, hits give low values 0.96 | locus YNL322C, strain KRE1 (second series), hits give low values 1.04 | locus YNR049C, strain mso1, hits give low values 1.03 | locus YOR001W, strain rrp6, hits give low values 1.01 | locus YOR070C, strain gyp1, hits give low values 1.02 | locus YOR080W, strain dia2, hits give low values 1.04 | locus YOR083W, strain WHI5, hits give low values 0.998 | locus YOR106W, strain vam3, hits give low values 1.04 | locus YOR265W, strain rbl2, hits give low values 1.03 | locus YOR270C, strain vph1, hits give low values 1.05 | locus YOR290C, strain snf2, hits give low values 0.975 | locus YPL051W, strain arl3, hits give low values 1 | locus YPL078C, strain atp4, hits give low values 1.01 | locus YPL106C, strain sse1, hits give low values 1.07 | locus YPL240C, strain hsp82, hits give low values 1.03 | [10] 0.862
